According to PubChem BioAssay:

Assay: small molecules captured by biotinylated probe aFSTL3 – biochemical, small-molecule microarray, fluorescence 635/667, stem cell growth factor project, primary screen (AID 1064);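 note: measures binding of the biotinylated anti-FSTL3 antibody to printed compounds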
Details: higher = more signal

Going from `CCCC[C@H]1OB(O)C[C@H]2C1=C(C)C[C@H]1C(=O)N(Cc3ccccc3)C(=O)[C@H]12` to `COCC1=C2[C@@H](CCc3ccccc3)OB(O)C[C@@H]2[C@@H]2C(=O)N(Cc3ccccc3)C(=O)[C@@H]2C1`, the composite z-score rises from -0.573 to -0.505.

First: CC1CC/C=C\[C@H]2OC34C=CCN(Cc5ccccc5)C(=O)[C@H]3N(CCCCCO)C(=O)[C@@H]4C2C(=O)O1 (stereo not given in full)
Second: CN(C)CCCNC(=O)[C@@]1(Cc2ccccc2I)c2ccccc2C(=O)N(Cc2ccccc2C(F)(F)F)[C@H]1c1ccc(CO)cc1
The composite z-score of the first is lower: 0.158 for the first, 0.459 for the second.

Going from `COc1ccc([Si](C)(C)[C@@H]2[C@@H](CC(=O)N3CCC[C@H]3CO)O[C@]3(C(=O)N(C)c4c(Br)cc(C)cc43)[C@H]2C)cc1` to `CCC[C@@H]1C=C(C(=O)O)[C@H](c2ccc(C)cc2)N1S(=O)(=O)c1ccc(C)cc1`, the composite z-score rises from -0.438 to -0.0973.

First: COCCOC(=O)N1C(=O)[C@@]2(c3ccccc31)[C@H](C(=O)NC[C@H](O)c1ccccc1)[C@H]1C(=O)O[C@H](c3ccccc3)[C@H](c3ccccc3)N1[C@@H]2c1ccc(OCCO)cc1
Second: COCCOC(=O)N1C(=O)[C@@]2(c3cc(C#CCCO)ccc31)[C@H](c1ccccc1OCCO)N1[C@H](c3ccccc3)[C@H](c3ccccc3)OC(=O)[C@H]1[C@@H]2C(=O)N1CCN(c2ncccn2)CC1
The composite z-score of the first is lower: -0.242 for the first, 0.546 for the second.

Compared with `C=CC[C@@H](OC(=O)Nc1ccc(OC)cc1)c1ccc(O)c2ccccc12`, `COc1ccc(C(O)C2C=CC3C(=O)N(c4ccccc4)C(=O)C3N2Nc2ccc([N+](=O)[O-])cc2)cc1OCc1ccccc1` (stereo not given) is higher in composite z-score: -0.316 for the first, 2 for the second.
